Compounds without any hit were thinned out: in the full panel of roughly 79,000, 15% have a hit. No stated cut-off is given here; in the data, active means growth inhibition above about 70%; inactive means the rest.
What was measured:
[1] = NCI Yeast Anticancer Drug Screen. Data for the rad50 strain (AID 155);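 further: 0% = growth of vehicle-only cultures of the same strain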; conditions: S. cerevisiae rad50 strain growth inhibition; at 50.0 µM; stronger effect = higher value
Method in brief: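 Cells are treated with compound, grown, and their growth is then scored against vehicle-only cultures of the same repair-deficient yeast strain.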

[2] = NCI Yeast Anticancer Drug Screen. Data for the mec2-1 strain (AID 157); conditions: S. cerevisiae mec2-1 strain, at 50.0 µM, stronger effect = higher value
Method in brief: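 mec2-1 yeast strain, carrying an alteration in DNA damage repair or cell cycle control, was exposed to compounds; growth inhibition was measured relative to vehicle-treated controls.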

[3] = NCI Yeast Anticancer Drug Screen. Data for the sgs1 mgt1 strain (AID 161);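 further: 0% = growth of cultures given vehicle only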; conditions: S. cerevisiae sgs1 mgt1 strain, at 50.0 µM, stronger effect = higher value
Method in brief: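 Percent growth inhibition was derived by comparing compound-exposed mutant yeast with vehicle-exposed cultures. The strain carries alterations in DNA damage repair.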

[4] = NCI Yeast Anticancer Drug Screen. Data for the cln2 rad14 strain (AID 165);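 further: 0% = growth equal to vehicle treated cultures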; conditions: S. cerevisiae cln2 rad14 strain, at 50.0 µM, stronger effect = higher value
Method in brief: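 Yeast carrying cln2 and rad14 alterations (cell cycle control and DNA damage repair) were exposed to compounds. Growth inhibition was measured against vehicle-treated controls.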

[5] = NCI Yeast Anticancer Drug Screen. Data for the bub3 strain (AID 167); conditions: S. cerevisiae bub3 mutant strain, at 50.0 µM, stronger effect = higher value
Method in brief: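 Part of a panel of yeast mutants defective in DNA damage repair or cell cycle regulation. Each strain is grown with compound, and inhibition is calculated relative to solvent-treated cultures.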

[6] = NCI Yeast Anticancer Drug Screen. Data for the mlh1 rad18 strain (AID 175); conditions: S. cerevisiae mlh1 rad18 strain growth inhibition; at 50.0 µM; stronger effect = higher value
Method in brief: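 Growth inhibition of the yeast strain was measured after compound exposure and expressed relative to vehicle-treated controls. The strain carries defined defects in DNA damage repair.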

Measured: growth inhibition

C/C=C(/C)C(=O)OC1CC(C)=CC(OC(=O)/C(C)=C\C)[C@]2(C)C1[C@](O)(C(C)C)C[C@H]2OC(C)=O (stereo partly specified)
inactive: [1] 41% | [2] 20.6% | [3] 28.2% | [4] 30.2% | [5] 24.9% | [6] 49.4%

O=c1/c(=C/c2ccccc2F)sc2nc3ccccc3n12
inactive: [1] -2.85% | [2] -11.3% | [3] 12.2% | [4] 29% | [5] 21.1% | [6] 12.3%

C=C1C(=O)O[C@@H]2/C=C(\C)CC/C=C(/COC(C)=O)C[C@@H](OC(C)=O)[C@@H]12
inactive: [1] 7.4% | [2] -28.2% | [3] 20.1% | [4] 0.35% | [5] -1.4% | [6] -30.1%

O=C(c1ccccc1)C(CBr)C(Br)c1ccccc1 (stereo unspecified)
inactive: [1] -17.4% | [2] 24.7% | [3] 10.1% | [4] -24.8% | [5] 16.9% | [6] 1.75%

COc1ccc(N=NN(C(C)=O)c2ccccc2)cc1
inactive: [1] 2.85% | [2] 10.2% | [3] 35.5% | [4] -5.75% | [5] -1% | [6] 19.1%

Cc1[nH]n(-c2nc(-c3ccccc3)cc(=O)[nH]2)c(=O)c1CCO
inactive: [1] -11.8% | [2] -31.5% | [3] -25.9% | [4] 10.8% | [5] -7.1% | [6] -13.2%

O=C(Cc1nc2ccc(C(=O)c3ccccc3)cc2[nH]c1=O)C(=O)Nc1ccc(Br)cc1
inactive: [1] -27.6% | [2] -28.9% | [3] -2.65% | [4] -9.4% | [5] -3.3% | [6] -3.7%

COC(=O)C1(CC(=O)c2cccs2)NC(=S)NC(=O)C1C#N (stereo unspecified)
inactive: [1] 9.4% | [2] 3.55% | [3] -7.5% | [4] -3.35% | [5] -11.3% | [6] 2.55%

CCOc1ccc2nc(NC(=O)C(=O)C(C(=O)c3ccccc3F)C3OC(=O)c4ccccc43)sc2c1 (stereo unspecified)
inactive: [1] 10.9% | [2] 9% | [3] 2.65% | [4] 22.6% | [5] -1.2% | [6] 7%

CCC(=N\NC(=S)NC)/C(C)=N\NC(=S)NC
inactive: [1] -8.3% | [2] -6.4% | [3] -6.5% | [4] -36.1% | [5] 9.1% | [6] -14.2%

CCCCCCCCCCCCCCCCOc1ccc(S(=O)(=O)N/N=c2/sc(-c3ccccc3Cl)nn2C)cc1C(=O)O
inactive: [1] -18.6% | [2] -20.2% | [3] 13.3% | [4] -18.2% | [5] 6.9% | [6] -4.15%

COC(=O)C(C(=O)C(=O)Nc1ccc(C)cc1)c1nc2ccc([N+](=O)[O-])cc2[nH]c1=O (stereo unspecified)
inactive: [1] 16.9% | [2] 15.2% | [3] 0.8% | [4] -3.95% | [5] 22.2% | [6] 4.6%

O=C(O)c1ccc(O)c(Cl)c1
inactive: [1] 14.2% | [2] 5.8% | [3] -7.85% | [4] -22.2% | [5] 9.25% | [6] 25.4%

Oc1cc2c(cc1O)-c1[nH]ncc1CC2
inactive: [1] 24.5% | [2] 0.25% | [3] 3.35% | [4] -17.4% | [5] 4.55% | [6] -4.55%

O=C(NNC1=NCCCCN1)Nc1ccc(Cl)cc1
inactive: [1] 20.9% | [2] 6.8% | [3] 26.4% | [4] 7.4% | [5] 16.6% | [6] 5.95%

CC(C)(CN1CCCCC1)C(=O)/C=C/c1ccc(Br)cc1
inactive: [1] 66.9% | [2] 22.8% | [3] 59.6% | [4] 41.4% | [5] 47.8% | [6] 55.6%

COc1ccc(/C=C/C(=O)C(C)(C)C)cc1OC
inactive: [1] 25.4% | [2] 3.9% | [3] 3.6% | [4] 31.5% | [5] 27.9% | [6] 23.2%

COc1ccc(Cl)cc1NC(=O)Nc1ccc(S(N)(=O)=O)cc1
inactive: [1] 9.7% | [2] 8% | [3] 4.85% | [4] 18.1% | [5] 19.1% | [6] 9.65%

CCC1c2ccccc2[C@H]2C(c3ccccc3)=NN(c3ccccc3)[C@H]2N1CC (stereo partly specified)
inactive: [1] 26.6% | [2] -5.05% | [3] -0.7% | [4] -2.9% | [5] 1.5% | [6] 40.5%

O=C(O)CC(Sc1ccccc1)c1ccccc1 (stereo unspecified)
inactive: [1] 12.9% | [2] -9.2% | [3] -2.8% | [4] 32% | [5] 45.7% | [6] 7.7%

Nc1ccc(S(=O)(=O)OCCOc2ccccc2)cc1
inactive: [1] -2.85% | [2] 7.6% | [3] 2.6% | [4] -4.2% | [5] 18.7% | [6] -7.3%

CON(C)S(=O)c1ccc([N+](=O)[O-])cc1 (stereo unspecified)
inactive: [1] 29.8% | [2] 19.1% | [3] 5.45% | [4] -15.6% | [5] -6.05% | [6] 22.1%

CNC(=O)OCc1c(C)oc(-c2ccc(Cl)c(Cl)c2)c1COC(=O)NC
inactive: [1] 47.5% | [2] -7.15% | [3] 34.5% | [4] 24.1% | [5] 12.3% | [6] 14.4%

CCC(=O)c1c(O)cc(O)cc1O
inactive: [1] -13.8% | [2] -15.6% | [3] 13.7% | [4] -22.6% | [5] 2.5% | [6] -25%

N#C/C=C\c1ccc(Cl)cc1
inactive: [1] 2.6% | [2] -4.5% | [3] -30.4% | [4] -10.8% | [5] -11.8% | [6] -3.05%

COc1ccc(C2SCC(=O)N2NC(=O)c2ccc(NC(C)=O)cc2)c(OC)c1 (stereo unspecified)
inactive: [1] -27.7% | [2] -7.5% | [3] -23.2% | [4] 12.1% | [5] -22% | [6] -11.7%

CCOC(=O)C1=C(C)N(c2ccccc2)C2=C(C(=O)N(c3ccccc3)C2c2ccccc2)C1c1ccccc1 (stereo unspecified)
inactive: [1] 9.9% | [2] -13.8% | [3] 9.25% | [4] 15% | [5] -21.7% | [6] 7.2%

CN(C)c1ncnc2c1ccn2CC(O)CO (stereo unspecified)
inactive: [1] -2.7% | [2] -11.1% | [3] -8.55% | [4] -54.5% | [5] 3.1% | [6] -2.85%

NC(=O)C12CC3CC(CC(Br)(C3)C1)C2
inactive: [1] -7.9% | [2] -6.85% | [3] -8.25% | [4] 16.2% | [5] 2.5% | [6] -7.1%

CC(=O)CC(C)(C)NNS(=O)(=O)c1ccc(C)cc1
inactive: [1] 7.8% | [2] -0.65% | [3] -4.1% | [4] -20.9% | [5] 5.35% | [6] -13.6%

O=[N+]([O-])c1ccc(C2ON2c2ccccc2)cc1 (stereo unspecified) (tested in a mixture with another compound)
inactive: [1] 3.95% | [2] -1.45% | [3] 20.7% | [4] -9.7% | [5] -7.4% | [6] 25.6%

COC(=O)c1ccccc1NC(=O)Nc1cccc(Cl)c1C
inactive: [1] 13.8% | [2] -2.25% | [3] 25.2% | [4] 12% | [5] 17.6% | [6] 17.4%

CC(=O)O[C@]1(C(C)=O)CC[C@H]2[C@@H]3C[C@H](C)C4=CC(=O)C=C[C@]4(C)[C@@]3(F)[C@@H](O)C[C@@]21C
inactive: [1] 3.25% | [2] -35.4% | [3] -10.9% | [4] -15.4% | [5] -16.9% | [6] 20.8%

O=C1c2ccccc2C(=O)N1CCCSc1ccccc1
inactive: [1] -10.2% | [2] -12.7% | [3] -21.9% | [4] -15.6% | [5] -32.4% | [6] -33.9%

CCN(CC)CCN1C(=O)c2cccc3cc(N)cc(c23)C1=O
inactive: [1] -1.9% | [2] -27.3% | [3] -7.4% | [4] -3.75% | [5] -9.6% | [6] 2.2%

CN(CC(=O)O)c1ncc2c(n1)-c1ccccc1OC2c1ccccc1 (stereo unspecified)
inactive: [1] 21.9% | [2] 19.6% | [3] 44.5% | [4] 47% | [5] 28.9% | [6] 67.8%

CC1OC(n2ccc(=O)[nH]c2=O)C=C(OC(=O)c2ccccc2)C1=O (stereo unspecified)
inactive: [1] 12.2% | [2] -12.2% | [3] -11.4% | [4] -7% | [5] -9.55% | [6] 3.4%

O=C(O)CC(=O)c1ccccc1
inactive: [1] -27.8% | [2] 4.85% | [3] -10.4% | [4] 14.2% | [5] 4.35% | [6] -15.8%

CN(C)CCCNc1nnc(NCCCN(C)C)c2[nH]cnc12
inactive: [1] -3.2% | [2] -4.2% | [3] 7.85% | [4] -24.9% | [5] 6.5% | [6] -4.35%

O=S(=O)(CCl)Nc1ccncc1
inactive: [1] -16.6% | [2] -9.6% | [3] -25.6% | [4] -77.2% | [5] 3.1% | [6] -16.8%

O=C(CN1C(=O)c2ccccc2C1=O)OCC1CCCN2CCCCC12 (stereo unspecified)
inactive: [1] 16.6% | [2] -3.3% | [3] 4.9% | [4] -3.55% | [5] -6.25% | [6] -29.4%

Source: PubChem BioAssay (NCI)
